Inconclusive results are not listed. Entries that show only a call come without a potency. Activity calls are given as the source filed them. Calls follow the shape of the dose curve; as a rule, active = well fitted activation curve with a large enough effect in the repeat runs; inconclusive = weak or mixed curves; inactive = flat fitted curve, though single readings scatter.
Potency is read from the fitted curve at half-maximal effect.

This experiment in a line: A CellTox Green Cytotoxicity Assay to monitor cytotoxicity in HEK293 cells - 40 hour (AID 1224871). Also: nearly all actives have a fitted effect of over 45% in size. The settings on record: CellTox Green fluorescence; series mostly up to 76.8 µM. An excerpt:
National Center for Advancing Translational Sciences [NCATS]
NIH Chemical Genomics Center [NCGC]
U.S. Environmental Protection Agency [EPA]
National Institutes of Environmental Health Sciences [NIEHS]
National Toxicology Program [NTP]
Cell-based models are critical for drug discovery. Determining the natural cytotoxic effects resulting from test compounds is an essential research activity. A CellTox Green Cytotoxicity Assay to monitor cytotoxicity in real time of continues cell culture during 40 hours of the compound treatment was used to screen Tox21 10K library compounds in Hek293 cells. CellTox Green Cytotoxicity Assay is a nonlytic, homogeneous, biofluorescent method to measure cytotoxicity in cell culture after experimental manipulation. The assay system uses a proprietary asymmetric cyanine dye that is excluded from viable cells but preferentially stains the dead cell's DNA. […] Viable cells produce no appreciable increases in fluorescence. Therefore, the fluorescence signal produced by the binding interaction with dead cell DNA is proportional to cytotoxicity.
The mixture of Hek293 cell suspension and reagents were dispensed at 600cells/6 ul/well in 1536-well tissue culture treated black solid bottom plates using a Multidrop dispenser. After the assay plates were incubated at a 37 C/5% CO2 incubator for 5 hours, 23 nL of compounds dissolved in DMSO, positive and negative controls was transferred to the assay plate by a pintool work station. The plates were incubated at 37 C for 40 hours. The fluorescence intensity were measured at 0h, 8h, 16h, 24h, 32h and 40h time points using ViewLux plate reader during compound treatment.
Consider `COc1cccc2c1cc([N+](=O)[O-])c1c(C(=O)O)cc3c(c12)OCO3`, for which the Potency result is “inactive”. With `CC(CC(C#N)(c1ccccc1)c1ccccc1)N(C)C` (stereo not given), the Potency entry is “inactive”. The entry for `Nc1cc(Cl)ccc1O` is “inactive”; for `CCOP(=S)(OCC)Oc1ncn(-c2ccccc2)n1` it is “inactive”.

For `c1ccc(N2CCNCC2)cc1`, the Potency result was “inactive”. With `C[N+](C)=CCl`, the Potency result was “inactive”. The entry for `CC(=O)Nc1cc([As](=O)(O)O)ccc1O` is “inactive”. As for `CCC#N`, the entry is “inactive”; as for `CCC1(c2ccccc2)C(=O)NC(=O)NC1=O`, “inactive”. `CCOP(=O)(OCC)OP(=O)(OCC)OCC`: the Potency result is “inactive”.

Take `O=[N+]([O-])c1cc(Cl)c(Cl)c(Cl)c1`: the Potency is 21.7 µM (active).

For `CC(C)CC(N(C)C)C1(c2ccc(Cl)cc2)CCC1` (stereo not given), the Potency was 23.9 µM (active).

As to `N#CCNCC#N`, the Potency entry is “inactive”. As for `O=[N+]([O-])c1ccc(CBr)cc1`, the entry is “inactive”. Take `OCCBr`: the Potency entry is “inactive”.

Consider `CCCCC(=O)Cl`, for which the Potency entry was “inactive”.

Regarding `C#CCN1C(=O)COc2cc(F)c(N3C(=O)C4=C(CCCC4)C3=O)cc21`, the Potency result is “inactive”.

Regarding `CCOc1nc(C(Cl)(Cl)Cl)ns1`, the Potency entry is “inactive”. As for `N#CC(CCc1ccc(Cl)cc1)(Cn1cncn1)c1ccccc1` (stereo not given), the figure is 49 µM (active). The entry for `O=CNC(N1CCN(C(NC=O)C(Cl)(Cl)Cl)CC1)C(Cl)(Cl)Cl` (stereo not given) is “inactive”. As for `N#CC(O)c1ccccc1` (stereo not given), the entry is “inactive”; as for `CCCSC(=O)N(CCC)CCC`, “inactive”. Take `CCC(C)n1c(=O)[nH]c(C)c(Br)c1=O` (stereo not given): the Potency result was “inactive”. As for `CCCCOC(=O)c1ccccc1C(=O)O`, the entry is “inactive”. The entry for `OC(Cn1cncn1)(c1ccc(F)cc1)c1ccccc1F` (stereo not given) is “inactive”; for `CC(Oc1ccc(Oc2ncc(C(F)(F)F)cc2Cl)cc1)C(=O)O` (stereo not given) it is “inactive”; for `C=CC1CC=CCC1` (stereo not given) it is “inactive”. The entry for `COP(N)(=S)Oc1ccccc1C(=O)OC(C)C` (stereo not given) is “inactive”; for `CC(C)COP(=O)(OCC(C)C)OCC(C)C` it is “inactive”; for `CC(=O)[C@H]1CC[C@H]2[C@@H]3CC[C@H]4C[C@H](O)CC[C@]4(C)[C@H]3C(=O)C[C@]12C` it is “inactive”.

With `O=NN1CCCCC1`, the Potency entry is “inactive”. As for `O=P(O)(Oc1ccccc1)Oc1ccccc1`, the entry is “inactive”.

Take `NC1=NC(=O)C(c2ccccc2)O1` (stereo not given): the Potency entry was “inactive”. The entry for `CCCSP(=S)(OCC)Oc1ccc(Cl)cc1Cl` (stereo not given) is “inactive”; for `ClCC(Cl)Cl` it is “inactive”. The entry for `CCOP(=S)(OCC)SCSc1ccc(Cl)cc1` is “inactive”; for `CCCCCCBr` it is “inactive”; for `O=C(N[C@H]1CN2CCC1CC2)c1cc2ccoc2cn1` it is “inactive”.

As to `CCCCCCI`, the Potency result is “inactive”. The entry for `C[C@]12CC[C@H]3[C@@H](CCC4=CC(=O)CC[C@@]43C)[C@@H]1CC[C@@H]2C(=O)O` is “inactive”.

The values are drawn from PubChem BioAssay (Tox21).
